# Pf growth 48h: P. falciparum growth inhibition at 48 hours (one generation); P. falciparum luciferase growth in erythrocytes, 48 h; Potency, µM (highest dose often 28.7 µM), hits mostly inhibitors; 5.9% of 310,000 active; AID 504832
#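 Luminescence readout; reporter = integrated firefly luciferase in P. falciparum. RBC culture at 2% hematocrit, 0.1% parasitemia final, 37 C/5% CO2; decreased signal taken as growth inhibition.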
# Shiga toxin inh: blocks Shiga toxin action in Vero cells | Vero cells, Shiga toxin protein synthesis inhibition reporter | inhibition, % at 38.7 µM | 9.2% of 290,000 active | AID 2315; in the data active = inhibition mostly above about 28%, no sharp cut-off; inactive = mostly below about 43%
# CHX counter: affects cycloheximide protein synthesis inhibition readout, counter-screen | cell reporter, cycloheximide protein synthesis inhibition counterscreen | max response, % | 12% of 300,000 active; in the data active = max response mostly above about 13%, no sharp cut-off; inactive = mostly below about 14%; also: read at 38.3 µM for the half of the compounds with a filed dose
# AMA1-RON2 inh: disrupts binding of P. falciparum AMA1 to RON2; 0.2% of 360,000 active; Potency, µM (titrated, usually from 58.2 µM), most hits filed as inhibitors; AlphaScreen AMA1-biotinylated RON2 peptide binding; AID 720542; also: nearly all actives have a fitted effect of over 45% in size
#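 AMA1 (3D7) with his tag at 25 nM final met compounds first, then biotinylated RON2 peptide at 25 nM; detection used donor plus acceptor beads, 10 µg/mL apiece, read by AlphaScreen after 30 min at room temperature.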
# Pf growth 96h: inhibits malaria parasite growth, 96 h; Potency, µM (highest dose often 28.7 µM), hits mostly inhibitors; AID 504834; P. falciparum luciferase reporter growth, 96 h; 6.9% of 320,000 active
#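 96 h incubation, 37 C, 5% CO2, of luciferase-reporter P. falciparum-infected RBCs (2% hematocrit, 0.05% parasitemia final) with test compounds; endpoint luminescence.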
# SARS PLP yeast: inhibitors of SARS-CoV papain-like protease in yeast; S. cerevisiae expressing SARS-CoV PLpro, growth rescue; Potency, µM (doses to about 32.9 µM), hits mostly activators; 0.19% of 330,000 active; AID 485353; calls by dose curve; also: nearly all actives have a fitted effect of over 55% in size
# Numbers stand for hits; . = inactive; ? = inconclusive; / = no result shown; [ ] = remark or other dose. The list is not random: actives were taken first. Their share in the collection is about 19%. Unless noted, calls follow the shape of the dose curve; as a rule, active = well fitted curve in the direction sought with a large enough effect; inconclusive = small, poorly fitted or top-dose-only effect, or another doubt; inactive = no such curve, though single readings can be large; an effect the other way counts as inactive or inconclusive.
SMILES,Pf growth 48h,Shiga toxin inh,CHX counter,AMA1-RON2 inh,Pf growth 96h,SARS PLP yeast
CCn1cc(C(=O)NCc2ccccc2OC)c(=O)c2cc(S(=O)(=O)N(C)C)ccc21,?,.,.,.,10µM,.
O=C(c1ccccc1)[C@H]1[C@H](c2ccccc2)[C@@]2(N=C(c3ccccc3)OC2=O)C2c3ccccc3C=NN21 (stereo partly drawn),.,55,35,/,?,.
Cc1nnc(SCC(=O)NC2CCCCC2)n1N,/,/,/,.,/,.
Cc1nnc(SCc2ccc(Cl)cc2Cl)[nH]c1=O,.,.,11.5,.,/,.
COc1ccc(-n2nc(C(=O)NCC(=O)N3CCN(c4ccc(F)cc4)CC3)c3ccccc3c2=O)c(OC)c1,?,.,16,.,.,.
FC(F)Sc1ccc(-n2cc(-c3ccc(Cl)cc3)[n+]3c2CCC3)cc1,0.738µM,.,.,.,?,.
CCOC(=O)Cn1c(=O)c2c(nc3n2CCCCN3c2ccc(OCC)cc2)n(C)c1=O,/,/,/,.,/,/
O=C(CCl)N(c1ccccc1)c1c[nH]c2ccccc12,1.7µM,.,.,.,1.2µM,.
COc1cccc(CNC(=O)C2CCN(c3nn4c(=O)cc(C)nc4s3)CC2)c1,?,.,.,.,?,.
NC(=O)c1ccc(OCC(F)(F)C(F)(F)C(F)(F)C(F)(F)C(F)(F)C(F)F)cc1,.,.,.,.,12µM,.
CCOc1ccc(Nc2ncnc3c2cnn3C)cc1,.,.,15.6,.,.,.
Cc1ccc(-c2nnn(CCOc3cccc(Br)c3)n2)cc1,.,.,.,.,?,.
COc1ccc(-c2cc(C(F)(F)F)n3nc(C(=O)NCc4ccco4)cc3n2)cc1,9.3µM,.,.,.,?,.
CCOc1ccc(C(=O)C2CCN(C(=O)c3ccc([N+](=O)[O-])cc3)CC2)cc1,.,.,.,.,?,.
CCn1cc(C(=O)N[C@@H](CC(C)C)C(=O)NCCCn2ccnc2)c(=O)c2cc3c(cc21)OCO3,?,.,.,.,?,.
CCCn1cc(CN2CCN(Cc3ccc(C)o3)C(CCO)C2)c(C)n1 (stereo not drawn),.,.,.,.,?,.
CCn1cc(C(=O)NC(C)CCc2ccccc2)c(=O)c2cc(S(=O)(=O)N(C)C)ccc21 (stereo not drawn),6.6µM,.,.,.,.,.
CS(=O)(=O)c1ccc2nc(NC(=O)C3CC3)sc2c1,/,/,/,.,/,/
CCCC1(CCC)NC(=O)N(CC(=O)Nc2cccc(OC)c2)C1=O,/,.,.,.,.,.
O=C(c1cc2c(=O)n3ccccc3nc2s1)N1CCc2ccccc2C1,.[5.75 µM],.,11,/,?,.
CCOC(=O)c1csc(-c2ccc3c(c2)CCO3)n1,.,59,41,.,.,.
CN(C)S(=O)(=O)c1cccc(C(=O)OCC(=O)Nc2ccc3c(c2)OCCO3)c1,.,/,/,.,.,.
C=CCNC(=S)NNC(=O)c1ccc(C)c(Cl)c1,.,.,.,.,.,.
CCOC(=O)C1(Cc2ccc(Cl)cc2)CCN(C(=O)CCc2ccncc2)CC1,?,.,.,.,?,.
COc1cc(C(O)c2nc(-c3cccc(C#N)c3)cs2)ccc1F (stereo not drawn),/,/,/,.,/,/
SMILES,Pf growth 48h,Shiga toxin inh,CHX counter,AMA1-RON2 inh,Pf growth 96h,SARS PLP yeast
CCOC(=O)Cn1cc(Cl)cc(C(=O)Nc2ccccc2)c1=O,.,.,.,.,.,.
COc1ccc(C(CNC(=O)c2ccc(-c3ccccc3Cl)o2)N2CCOCC2)cc1 (stereo not drawn),14.7µM,/,/,.,?,.
O=C(NC(=S)NCc1ccccc1)c1cccs1,.,.,.,.,.,?
CN=C(Nc1ccc(Cl)cc1)c1ccc(C(F)(F)F)cc1,.,.,15,.,.,.
COc1cc(C)nn1-c1ccc(Cl)cc1,.,.,.,.,.,.
Cc1ccc(C(=O)NNC(=S)Nc2cccc3ccccc23)s1,.,67,30,.,.,.
COc1cccc2c1Oc1ncccc1N(C(=O)CCC(=O)NCc1ccccc1F)C2,.,.,.,.,11.7µM,.
O=C(c1ccc(NC2=NC3CS(=O)(=O)CC3S2)cc1)N1CCN(c2ccc([N+](=O)[O-])cc2)CC1 (stereo not drawn),.,.,.,.,.,.
O=C(N/N=C/c1ccc(O)cc1O)NC12CC3CC(CC(C3)C1)C2,?,33,24,.,.,.
CS(=O)(=O)N1N=C(c2cccs2)CC1c1ccccc1F (stereo not drawn),.,.,.,.,.,.
O=C1C=C(O)c2c(O)cc(O)c(O)c2C1=O,/,/,/,1µM,/,/
COc1ccc(NC(=O)Nc2nnc(Cc3ccc(OC)c(OC)c3)s2)cc1,.,.,.,.,11.7µM,.
CN(C)c1cc[n+](CC(=O)Nc2ccc(Cl)cc2)cc1,0.083µM,.,.,.,?,.
CCN(CC)CCNc1nc2c(c(=O)[nH]c(=O)n2C)n1CC(O)COc1ccc(Cl)cc1Cl (stereo not drawn),?,.,.,.,12µM,.
COc1ccc(OC)c(CCNC(=O)c2ccc3c(c2)N(Cc2ccc(F)cc2)CCS3)c1,?,.,.,.,?,.
O=C(Nc1cc2c3c(c1)C1CCCC1CN3CC1CCCC21)c1ccccc1 (stereo not drawn),13.1µM,.,.,.,.,.
Cc1sc2ncn(-n3c(C)ccc3C)c(=O)c2c1C,?,.,.,.,?,.
Cc1nc(SCC(=O)N(CC(C)C)C2CCS(=O)(=O)C2)c(C#N)c(C)c1C (stereo not drawn),?,/,/,.,.,.
Cn1nc(-c2ccc(N3CCN(CCO)CC3)c([N+](=O)[O-])c2)c2ccccc2c1=O,.,.,.,.,.,.
COCCCN1C(=O)C(CC(=O)NCCN2CCOCC2)CC(C(=O)N(C)C)=C1C (stereo not drawn),/,/,/,.,/,/
O=c1oc2cc(OCCO)ccc2c2c1CCCC2,.,.,.,.,.,.
COC(=O)C1=C(c2cccc(OCc3ccccc3)c2)C[C@@H]2CC[C@H]1N2C(=O)NCc1ccc([N+](=O)[O-])cc1,11.7µM,/,/,.,?,.
CCc1ccc(NC(=O)c2cc(-c3ccc4c(c3)OCO4)on2)cc1,.,.,.,.,.,.
Nc1nnnn1CC(=O)N/N=C/c1cccs1,.,.,17,.,.,.
COc1cc(Cl)ccc1OCc1cc(C(=O)NC2CCc3ccccc32)no1 (stereo not drawn),.,.,.,.,.,.
SMILES,Pf growth 48h,Shiga toxin inh,CHX counter,AMA1-RON2 inh,Pf growth 96h,SARS PLP yeast
COc1ccc(CCc2nnc(CCC(=O)NCc3ccc4ncccc4c3)o2)cc1,.,.,17.1,.,.,.
CCOc1ccc(C(=O)c2nc3c(n2O)CCCC3)cc1,.,.,23,.,?,.
O=C(CCS(=O)(=O)c1ccccc1Cl)NC1CCCCCC1,/,/,/,.,/,.
O=S1(=O)C[C@H](N2CC[C@@H](O)C2)[C@@H](COCc2ccccc2)N1,/,/,/,.,/,/
O=C(Cn1nnc2ccccc21)N/N=C\c1cccs1,.,.,.,.,.,.
Oc1ccc(/C=N/Nc2ncc(Cl)cc2Cl)cc1,.,111,50,.,?,.
COc1ccc(/C=N/Nc2nnc(C)n2N)cc1OC(C)=O,/,.,12,.,.,.
c1ccc(Cc2nnc3sc(-c4ccc5c(c4)OCO5)nn23)cc1,/,/,/,.,/,/
CC(=O)CSc1ccc(C(=O)O)cn1,.,.,.,.[2.32 µM],.,.

# Assay outcomes from PubChem BioAssay.
